# Assay results published in doi:10.1101/2025.02.07.636106.
# Key:
# Experiment in all cases: cross-linking mass spectrometry
# REPS1 = REPS1 (UniProt Q96D71); details: DMTMM
# RFC5 = RFC5 (UniProt P40937); details: DSSO
# RICTOR = RICTOR (UniProt Q6R327); details: DSSO
# RTN4 = RTN4 (UniProt Q9NQC3); details: DSSO
# RTRAF = RTRAF (UniProt Q9Y224); details: DSSO
# SCARA3 = SCARA3 (UniProt Q6AZY7); details: DMTMM
# SDHA = SDHA (UniProt P31040); details: DSSO
# SEC63 = SEC63 (UniProt Q9UGP8); details: DSSO
# SF3A1 = SF3A1 (UniProt Q15459); details: DSSO
# SF3A3 = SF3A3 (UniProt Q12874); details: DMTMM
# SF3B2 = SF3B2 (UniProt Q13435); details: DSSO
# SF3B3 = SF3B3 (UniProt Q15393); details: DSSO
# SIN3A = SIN3A (UniProt Q96ST3); details: DSSO
# Chain of SIN3A (Q96ST3 whole entry): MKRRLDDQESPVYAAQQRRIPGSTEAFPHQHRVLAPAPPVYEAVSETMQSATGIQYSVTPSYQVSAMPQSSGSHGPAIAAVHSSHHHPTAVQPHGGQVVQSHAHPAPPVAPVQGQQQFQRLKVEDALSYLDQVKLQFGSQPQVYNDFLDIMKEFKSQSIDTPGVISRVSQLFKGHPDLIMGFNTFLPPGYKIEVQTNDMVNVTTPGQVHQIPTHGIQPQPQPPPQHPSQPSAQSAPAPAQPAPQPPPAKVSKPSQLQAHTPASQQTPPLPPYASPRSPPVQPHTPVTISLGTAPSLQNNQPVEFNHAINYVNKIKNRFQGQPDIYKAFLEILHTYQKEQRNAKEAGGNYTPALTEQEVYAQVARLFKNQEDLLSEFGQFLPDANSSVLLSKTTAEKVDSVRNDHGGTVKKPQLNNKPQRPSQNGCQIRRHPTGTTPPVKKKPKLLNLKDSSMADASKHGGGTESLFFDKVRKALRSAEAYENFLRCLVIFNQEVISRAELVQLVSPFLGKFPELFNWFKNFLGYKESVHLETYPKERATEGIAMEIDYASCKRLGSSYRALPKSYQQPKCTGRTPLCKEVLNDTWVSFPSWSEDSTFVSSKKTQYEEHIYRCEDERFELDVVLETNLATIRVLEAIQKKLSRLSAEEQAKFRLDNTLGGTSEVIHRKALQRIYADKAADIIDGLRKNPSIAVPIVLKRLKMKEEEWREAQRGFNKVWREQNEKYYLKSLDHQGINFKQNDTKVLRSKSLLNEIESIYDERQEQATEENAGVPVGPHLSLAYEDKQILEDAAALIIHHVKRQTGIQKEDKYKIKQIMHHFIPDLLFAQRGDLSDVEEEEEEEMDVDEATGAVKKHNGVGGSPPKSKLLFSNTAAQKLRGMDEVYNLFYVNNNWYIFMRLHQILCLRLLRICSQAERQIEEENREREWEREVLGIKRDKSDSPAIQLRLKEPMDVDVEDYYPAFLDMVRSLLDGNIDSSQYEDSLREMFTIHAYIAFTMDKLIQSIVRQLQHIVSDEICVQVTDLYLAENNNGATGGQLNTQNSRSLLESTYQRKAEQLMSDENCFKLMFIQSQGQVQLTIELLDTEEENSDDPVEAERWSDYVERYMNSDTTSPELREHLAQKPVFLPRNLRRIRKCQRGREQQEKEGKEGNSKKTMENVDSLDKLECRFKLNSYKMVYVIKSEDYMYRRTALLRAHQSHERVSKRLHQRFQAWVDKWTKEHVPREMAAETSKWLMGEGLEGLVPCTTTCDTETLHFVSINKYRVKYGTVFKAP
# SLC7A5 = SLC7A5 (UniProt Q01650); details: DMTMM
# SNRPD3 = SNRPD3 (UniProt P62318); details: DSSO
# SPTAN1 = SPTAN1 (UniProt Q13813)
# SPTLC2 = SPTLC2 (UniProt O15270); details: DSSO
# SRP9 = SRP9 (UniProt P49458); details: DSSO
# SRSF6 = SRSF6 (UniProt Q13247); details: DSSO
# STX18 = STX18 (UniProt Q9P2W9); details: DSSO
# STX3 = STX3 (UniProt Q13277); details: DHSO
# Chain of STX3 (Q13277 whole entry): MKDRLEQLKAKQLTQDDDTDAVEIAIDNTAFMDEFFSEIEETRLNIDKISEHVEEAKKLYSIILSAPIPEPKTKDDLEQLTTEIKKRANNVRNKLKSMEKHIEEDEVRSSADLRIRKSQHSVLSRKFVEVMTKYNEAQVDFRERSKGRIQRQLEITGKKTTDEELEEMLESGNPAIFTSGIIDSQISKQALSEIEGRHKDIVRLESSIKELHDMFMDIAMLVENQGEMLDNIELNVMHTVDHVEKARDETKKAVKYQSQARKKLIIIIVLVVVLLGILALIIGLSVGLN
# STX8 = STX8 (UniProt Q9UNK0); details: DSSO
# SYTL4 = SYTL4 (UniProt Q96C24); details: DSSO
# THOC1 = THOC1 (UniProt Q96FV9); details: DSSO
# THOC2 = THOC2 (UniProt Q8NI27); details: DSSO
# THOC3 = THOC3 (UniProt Q96J01); details: DSSO
# Chain of THOC3 (Q96J01 whole entry): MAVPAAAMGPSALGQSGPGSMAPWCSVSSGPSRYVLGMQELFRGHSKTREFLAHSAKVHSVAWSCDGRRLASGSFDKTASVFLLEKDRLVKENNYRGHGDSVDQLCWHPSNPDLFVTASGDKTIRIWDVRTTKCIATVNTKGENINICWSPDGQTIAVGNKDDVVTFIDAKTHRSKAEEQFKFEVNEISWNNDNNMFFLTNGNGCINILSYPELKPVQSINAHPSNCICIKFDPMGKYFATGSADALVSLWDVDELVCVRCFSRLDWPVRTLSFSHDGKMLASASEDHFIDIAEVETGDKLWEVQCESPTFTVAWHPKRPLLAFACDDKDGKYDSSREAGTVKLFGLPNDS
# THOC7 = THOC7 (UniProt Q6I9Y2); details: DSSO
# Chain of THOC7 (Q6I9Y2 whole entry): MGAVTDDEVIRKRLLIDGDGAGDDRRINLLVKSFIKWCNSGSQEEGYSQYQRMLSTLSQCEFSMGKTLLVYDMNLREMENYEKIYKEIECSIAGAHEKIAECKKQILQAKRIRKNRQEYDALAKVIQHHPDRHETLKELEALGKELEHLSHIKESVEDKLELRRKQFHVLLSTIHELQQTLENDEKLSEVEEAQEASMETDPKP
# THRAP3 = THRAP3 (UniProt Q9Y2W1); details: DMTMM
# Chain of THRAP3 (Q9Y2W1 whole entry): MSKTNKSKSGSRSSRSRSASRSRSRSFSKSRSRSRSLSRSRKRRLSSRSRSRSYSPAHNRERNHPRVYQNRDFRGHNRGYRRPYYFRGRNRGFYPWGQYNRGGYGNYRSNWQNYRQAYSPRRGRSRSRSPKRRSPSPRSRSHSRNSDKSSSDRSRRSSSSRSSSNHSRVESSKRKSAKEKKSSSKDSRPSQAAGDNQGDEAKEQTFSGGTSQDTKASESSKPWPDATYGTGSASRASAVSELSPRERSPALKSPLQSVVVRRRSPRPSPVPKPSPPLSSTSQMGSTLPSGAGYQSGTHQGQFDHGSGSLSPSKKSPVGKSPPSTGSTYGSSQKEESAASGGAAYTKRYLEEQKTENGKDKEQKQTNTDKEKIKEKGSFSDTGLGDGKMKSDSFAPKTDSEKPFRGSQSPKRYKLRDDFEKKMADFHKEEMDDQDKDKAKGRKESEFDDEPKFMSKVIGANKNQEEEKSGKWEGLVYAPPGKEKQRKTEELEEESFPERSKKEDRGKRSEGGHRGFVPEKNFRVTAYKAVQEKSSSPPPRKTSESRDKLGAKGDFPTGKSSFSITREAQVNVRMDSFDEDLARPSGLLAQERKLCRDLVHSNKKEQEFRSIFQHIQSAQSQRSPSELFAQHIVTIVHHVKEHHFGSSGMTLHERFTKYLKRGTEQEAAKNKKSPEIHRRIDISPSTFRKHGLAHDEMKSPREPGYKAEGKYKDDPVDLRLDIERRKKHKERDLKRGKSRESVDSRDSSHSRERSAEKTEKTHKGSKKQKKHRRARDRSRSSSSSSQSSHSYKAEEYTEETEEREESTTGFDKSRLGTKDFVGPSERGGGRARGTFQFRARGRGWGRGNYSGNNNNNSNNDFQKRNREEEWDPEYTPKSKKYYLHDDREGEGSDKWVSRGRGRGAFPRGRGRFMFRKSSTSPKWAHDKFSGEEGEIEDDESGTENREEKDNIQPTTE
# TLE5 = TLE5 (UniProt Q08117); details: DSSO
# TMED4 = TMED4 (UniProt Q7Z7H5); details: DSSO
# Chain of TMED4 (Q7Z7H5 whole entry): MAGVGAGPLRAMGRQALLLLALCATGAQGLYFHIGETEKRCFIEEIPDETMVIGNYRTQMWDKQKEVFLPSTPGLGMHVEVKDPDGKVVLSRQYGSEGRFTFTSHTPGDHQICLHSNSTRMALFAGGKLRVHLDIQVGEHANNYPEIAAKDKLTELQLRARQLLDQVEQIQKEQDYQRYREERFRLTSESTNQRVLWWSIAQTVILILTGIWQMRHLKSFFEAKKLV
# TMEM184C = TMEM184C (UniProt Q9NVA4); details: DMTMM
# TMEM230 = TMEM230 (UniProt Q96A57); details: DSSO
# TMEM9B = TMEM9B (UniProt Q9NQ34); details: DSSO
# TRIM14 = TRIM14 (UniProt Q14142); details: DSSO
# VAMP8 = VAMP8 (UniProt Q9BV40); details: DSSO
# UGGT1 = UGGT1 (UniProt Q9NYU2); details: DSSO
# UVRAG = UVRAG (UniProt Q9P2Y5); details: DSSO
# VIM = VIM (UniProt P08670); details: DMTMM
# Chain of SNRPA1, P09661 (P09661 whole entry): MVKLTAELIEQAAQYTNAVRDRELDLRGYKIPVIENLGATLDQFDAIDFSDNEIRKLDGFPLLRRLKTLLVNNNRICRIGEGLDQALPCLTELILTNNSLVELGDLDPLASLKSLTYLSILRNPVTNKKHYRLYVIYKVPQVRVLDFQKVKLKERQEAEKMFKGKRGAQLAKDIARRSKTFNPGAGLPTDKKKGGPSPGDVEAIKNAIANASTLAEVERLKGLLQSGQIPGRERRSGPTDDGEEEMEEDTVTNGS
# Chain of THOC7, Q6I9Y2 (Q6I9Y2 whole entry): as the sequence (Q6I9Y2 whole entry) above
# Chain of THOC5, Q13769 (Q13769 whole entry): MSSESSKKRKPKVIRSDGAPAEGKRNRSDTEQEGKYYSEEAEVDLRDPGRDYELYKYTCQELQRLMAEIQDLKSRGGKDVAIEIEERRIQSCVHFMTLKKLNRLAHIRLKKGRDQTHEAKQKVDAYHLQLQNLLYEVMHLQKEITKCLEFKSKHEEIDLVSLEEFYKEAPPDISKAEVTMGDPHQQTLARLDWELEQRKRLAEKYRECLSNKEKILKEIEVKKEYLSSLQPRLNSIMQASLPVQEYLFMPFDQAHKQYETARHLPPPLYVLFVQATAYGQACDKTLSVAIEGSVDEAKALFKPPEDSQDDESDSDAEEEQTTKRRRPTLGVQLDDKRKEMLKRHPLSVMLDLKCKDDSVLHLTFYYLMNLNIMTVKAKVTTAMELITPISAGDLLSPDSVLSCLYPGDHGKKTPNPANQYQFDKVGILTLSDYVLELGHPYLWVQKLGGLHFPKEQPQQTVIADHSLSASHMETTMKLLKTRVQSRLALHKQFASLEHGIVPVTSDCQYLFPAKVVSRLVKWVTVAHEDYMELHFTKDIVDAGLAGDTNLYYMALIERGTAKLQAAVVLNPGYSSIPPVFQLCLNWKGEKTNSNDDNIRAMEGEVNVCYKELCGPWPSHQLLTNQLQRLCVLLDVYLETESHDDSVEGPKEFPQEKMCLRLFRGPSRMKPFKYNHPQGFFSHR
# Chain of PTTG1IP, P53801 (P53801 whole entry): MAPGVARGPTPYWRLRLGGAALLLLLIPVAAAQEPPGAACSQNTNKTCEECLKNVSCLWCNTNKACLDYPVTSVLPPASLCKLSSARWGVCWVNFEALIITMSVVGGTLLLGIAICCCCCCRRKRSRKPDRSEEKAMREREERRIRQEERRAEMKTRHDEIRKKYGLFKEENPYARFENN
# Chain of RTRAF (Q9Y224 whole entry): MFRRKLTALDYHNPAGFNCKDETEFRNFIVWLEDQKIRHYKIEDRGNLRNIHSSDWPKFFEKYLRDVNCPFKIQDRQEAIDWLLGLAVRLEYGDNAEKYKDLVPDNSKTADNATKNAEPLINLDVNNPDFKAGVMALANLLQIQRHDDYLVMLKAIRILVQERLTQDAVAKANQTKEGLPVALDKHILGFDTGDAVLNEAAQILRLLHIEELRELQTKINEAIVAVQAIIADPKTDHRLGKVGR
# Chain of SNRPB2, P08579 (P08579 whole entry): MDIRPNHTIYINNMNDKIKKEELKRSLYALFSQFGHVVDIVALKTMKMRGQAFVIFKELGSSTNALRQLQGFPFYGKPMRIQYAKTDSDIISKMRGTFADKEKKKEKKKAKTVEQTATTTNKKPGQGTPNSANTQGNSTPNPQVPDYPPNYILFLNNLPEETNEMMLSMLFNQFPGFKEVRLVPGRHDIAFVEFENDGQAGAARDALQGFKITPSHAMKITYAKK
substance,measurement,setting,value
"RALBP1, Q15311",cross-linked residues,REPS1,E520 - K701
"RFC2, P35250",cross-linked residues,RFC5,K99 - K144
"MTOR, P42345",cross-linked residues,RICTOR,K1218 - K507
"RTN3, O95197",cross-linked residues,RTN4,K1028 - K1183
"FAM98B, Q52LJ0",cross-linked residues,RTRAF,K280 - K171
"COLEC12, Q5KU26",cross-linked residues,SCARA3,E87 - K97
"SDHB, P21912",cross-linked residues,SDHA,K167 - K167
"SEC61B, P60468",cross-linked residues,SEC63,K35 - K607
"SNRPA1, P09661",cross-linked residues,SF3A1,K193 - K188
same,cross-linked residues,SF3A3,K179 - E70
same,cross-linked residues,SF3B2,K191 - K280
"SNRPB, P14678",cross-linked residues,SF3B2,K57 - K320
"SF3B2, Q13435",cross-linked residues,SF3B3,K605 - K1074
"BRMS1L, Q5PSV4",cross-linked residues,SIN3A,K118 - K937
"HDAC2, Q92769",cross-linked residues,SIN3A,K75 - K569
"SLC3A2, P08195",cross-linked residues,SLC7A5,K65 - E40
"SNRPB2, P08579",cross-linked residues,SNRPD3,K93 - K78
"SPTBN1, Q01082",cross-linked residues,SPTAN1; DMTMM,K1939 - E10
same,cross-linked residues,SPTAN1; DSSO,K2054 - K441
"SPTLC1, O15269",cross-linked residues,SPTLC2,K126 - K194
"SRP14, P37108",cross-linked residues,SRP9,K74 - K76
"SRSF4, Q08170",cross-linked residues,SRSF6,K95 - K127
"SCFD1, Q8WVM8",cross-linked residues,STX18,K63 - K147
"SNAP23, O00161",cross-linked residues,STX3,D18 - E195
"VPS16, Q9H269",cross-linked residues,STX8,K496 - K98
"RAB8A, P61006",cross-linked residues,SYTL4,K176 - K123
"THOC7, Q6I9Y2",cross-linked residues,THOC1,K98 - K290
same,cross-linked residues,THOC2,K32 - K1084
"THOC5, Q13769",cross-linked residues,THOC3,K223 - K171
same,cross-linked residues,THOC7,K223 - K159
"THOC2, Q8NI27",cross-linked residues,THOC3,K562 - K329
"MGA, Q8IWI9",cross-linked residues,THRAP3,E2537 - K252
"HIVEP3, Q5T1R4",cross-linked residues,THRAP3,K11 - E203
"TLE3, Q04726",cross-linked residues,TLE5,K49 - K54
"TMED10, P49755",cross-linked residues,TMED4,K75 - K87
"TMEM244, Q5VVB8",cross-linked residues,TMEM184C,M1 - E427
"ATP11A, P98196",cross-linked residues,TMEM230,K809 - K35
"CLCN3, P51790",cross-linked residues,TMEM9B,K722 - K171
"PTTG1IP, P53801",cross-linked residues,TRIM14,K169 - K83
same,cross-linked residues,VAMP8,K169 - K24
"SELENOF, O60613",cross-linked residues,UGGT1,K83 - K362
"PIK3R4, Q99570",cross-linked residues,UVRAG,K449 - K87
"NEFL, P07196",cross-linked residues,VIM,K91 - E277
